Laboratory results: ChEMBL document CHEMBL4513216, “Probing the Open Global Health Chemical Diversity Library for Multistage-Active Starting Points for Next-Generation Antimalarials” (ACS Infect Dis, 2020)
Among all 69,000 compounds or so, about 8,600 (12%) showed an effect of 50% or more. The list comes from a sample in which strong results are over-represented; it also holds similar structures and randomly drawn compounds.

system: Plasmodium berghei; test: Screen against P. berghei liver stage (PbLuc), transformed with Luciferase, at 10uM; type: functional, HepG2; conditions: tested at 10 uM

Structure (SMILES)	INHIBITION [%]
Cc1cccc(CN2CCO[C@H]3[C@H](Oc4ccccn4)CC[C@@H]32)n1	-49.6
Cn1cccc1C(=O)NCc1cn2c(n1)CN(CC1CCOC1)CC2 (stereo unspecified)	58.4
CNc1nc(CNC(=O)Nc2cccc(CC(F)(F)F)c2)cs1	7.5
CCC(C)c1csc(NC(=O)c2sc(-c3nnc[nH]3)nc2C)n1 (stereo unspecified)	37.8
CCCc1cc(N2CCC(NC3CCC(O)CC3)CC2)nc(C)n1 (stereo unspecified)	2.15
Cc1cnc(CNCc2cn(CCN3CCSCC3)nc2C)cn1	4.68
CCCN(CCS(C)(=O)=O)C1CCc2ccccc2C1 (stereo unspecified)	53.5
Cc1ccc(N2CCCC(c3[nH]ncc3-c3ccccc3)C2)nn1 (stereo unspecified)	56.2
CN(C)C(C)(C)CNCc1cn(C)nc1-c1cccnc1	23.7
Cc1nc(CNC(=O)c2cc(COc3ccccc3F)[nH]n2)n[nH]1	17
Cc1nc(O)c2c(n1)CCN(Cc1cc(C)sc1C)CC2	60.1
CC(C)c1nc(C2CCCN2CC(=O)Nc2ccc(Cl)cn2)no1 (stereo unspecified)	54.6
Cc1cccc(C(=O)N2C[C@@H]3C(CC(=O)Nc4cccnc4)[C@@H]3C2)n1 (stereo partly specified)	30.9
O=C(CN1CCc2c(ncn2C2CC2)C1)NC1CCN(C2CC2)CC1	39.2
COc1ccnc(N2CCN(C(C)c3nc(C)no3)CC2)n1 (stereo unspecified)	22.6
CN1CC2(CCCCN2C(=O)c2ccsc2)CC1=O (stereo unspecified)	35.8
CN(C)C(=O)C1OC2(CCN(c3ncc(F)cn3)CC2)c2ccccc21 (stereo unspecified)	49.3
Cc1cccc(CN2C[C@@H]3CCCO[C@@H]3[C@H](Nc3ccccn3)C2)n1	25.3
NC(=O)c1ccc(N2CCCCC2)c(NC(=O)c2ccc(F)cc2Cl)c1	73.2

Structure (SMILES)	INHIBITION [%]
CCS(=O)(=O)N1C[C@@H](O)[C@H](Oc2cccc(F)c2)C1	-18.8
COc1ccc(CNC(C)Cn2cccn2)cc1OC (stereo unspecified)	27.8
CC(C)c1nc(CN2CCN(C(C)c3nc(C4CC4)no3)CC2)no1 (stereo unspecified)	13.5
CCOC(=O)C1(O)CCN(C(=O)Nc2cccc(F)c2)CC1	-16.9
CS(=O)(=O)NC[C@H]1Cn2c(-c3ccc(F)cc3)cnc2CO1	51.7
CC(NC(=O)N(C)CCCOc1ccccc1)c1nncn1C (stereo unspecified)	0.914
Cc1cc(-c2cnc(C)nc2CN(C)C(=O)c2cc(C3CC3)on2)on1	-18.9
Cc1cc(N(C)C)nc(N(C)Cc2csc(C)n2)n1	-3.35
Cc1cc(O)nc(C2CCCN(Cc3ccncc3)C2)n1 (stereo unspecified)	27.3
O=C1CCNc2ncc(-c3cccc(Cl)c3)cc2CN1C1CC1	2.55
CCN(Cc1nc2c(cnn2C)c(=O)[nH]1)c1cccc(C)c1	11.2
O=C(c1ccc(NC2CC2)nc1)N1CCC(Nc2cccnn2)CC1	11.6
CS(=O)(=O)CCOCCNc1ccc(C(F)(F)F)cc1C#N	-13.4
O=C(NCc1ccc(Cl)cc1)N1CCN(CC(O)C2CC2)CC1 (stereo unspecified)	25.9
NC(=O)C1CCN(C(=O)CCn2ccc3ccc(Br)cc32)CC1	10.6
c1ccc(-c2nccc(N3CCc4c(ncn4C4CC4)C3)n2)cc1	40.9
CNS(=O)(=O)c1cccc(C(C)NCc2cccc(C)c2C)c1 (stereo unspecified)	52.6
COCCN(Cc1ccccc1Cl)c1nc(CCN)nc2ccccc12	47.3
Cc1cc(C)nc(NC2CCC(=O)N(C)C2)n1 (stereo unspecified)	11.5

Structure (SMILES)	INHIBITION [%]
COc1ccsc1C(=O)NC1CCN(c2cccc(F)c2)CC1	84.1
CN(C)C(=O)N1CCC(c2nc3ccc(N4CCCC4)cn3n2)CC1	47.9
COc1cccc([C@H]2CN(C(=O)c3scc4c3CCCC4)C[C@@H]2N)c1	60.1
Cc1nc(CNCC2CN(C)CCO2)cs1 (stereo unspecified)	51.6
Cc1ncsc1C(=O)NCCc1cccs1	-25.667
Cn1ccnc1CN1CCC2(CC(=O)N(c3ccc4c(c3)OCO4)C2)C1 (stereo unspecified)	4.27
CC(C)n1cnnc1CNC(=O)c1cnn(-c2ccccc2)c1	-20.3
Cc1cc(C)c2c(c1)C(NCc1c(C)nn(C)c1N(C)C)CCO2 (stereo unspecified)	16.515
NCC1Cn2nnc(-c3cccc(F)c3)c2CO1 (stereo unspecified)	6.8
CC(=O)N1CCCC2(CCC(=O)N2Cc2cccnc2)C1 (stereo unspecified)	6.27
Cc1cnn(CC(C)NCc2nc(-c3ccccn3)no2)c1 (stereo unspecified)	56.1
O=C(COC[C@H]1CC[C@H]2[C@H](CCN2c2ncccn2)O1)N1CCCC1	1.81
C[C@@H]1CN(Cc2cc(C3CCCCC3)no2)CC[C@@]1(O)C1CC1	63.3
Cc1cc(C(=O)NC2CCC3(CCC(=O)N3CC3CC3)CC2)no1 (stereo unspecified)	-1.12
CC(C)N1CCC(C(=O)NC[C@H]2CCc3ccccc3O2)CC1	61.5
CCOc1ccccc1C(C(=O)O)N(C)Cc1nc(C)c[nH]1 (stereo unspecified)	21.1
CN(C)C(=O)c1n[nH]c2c1CN(Cc1nccs1)CC2	88
Cc1ccc(C(=O)NS(C)(=O)=O)cc1I	32.3
